From PubChem BioAssay
The list is not random: actives were taken first. Their share in the collection is about 1.4%.
Bcl-2 Bim block – human Bim-Bcl-2 interaction inhibition; Bead-based flow cytometry, Bim peptide-Bcl-2 binding; inhibition, % at 10 µM; 190,000 tested, 0.06% active; in the data active = inhibition above about 40%
Target sequence (P10415 whole entry, looked up): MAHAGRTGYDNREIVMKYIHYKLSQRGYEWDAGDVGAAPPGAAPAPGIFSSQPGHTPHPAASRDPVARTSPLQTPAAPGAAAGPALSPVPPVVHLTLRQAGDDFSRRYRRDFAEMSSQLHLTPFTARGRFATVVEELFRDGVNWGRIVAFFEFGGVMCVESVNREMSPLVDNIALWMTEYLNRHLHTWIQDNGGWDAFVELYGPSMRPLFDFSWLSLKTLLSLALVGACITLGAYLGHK
Bim-Bcl-B – inhibitors of Bim-Bcl-B interaction, human; Q9HD36; 190,000 tested, 0.073% active; bead-based flow cytometry, Bim peptide-Bcl-B binding; inhibition, % at 10 µM
Target sequence (Q9HD36 whole entry, looked up): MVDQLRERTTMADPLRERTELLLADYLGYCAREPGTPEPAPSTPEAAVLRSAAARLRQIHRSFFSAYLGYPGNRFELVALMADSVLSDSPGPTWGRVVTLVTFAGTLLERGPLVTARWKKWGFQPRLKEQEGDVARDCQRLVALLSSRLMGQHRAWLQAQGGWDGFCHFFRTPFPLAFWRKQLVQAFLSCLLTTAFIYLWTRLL
Bcl-W Bim block – inhibitors of Bim-Bcl-W interaction, human | inhibition, % at 10 µM | Q92843 | bead-based flow cytometry, Bim peptide-Bcl-W binding | 190,000 tested, 0.02% active;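 note: higher means less fluorescent Bim peptide bound to Bcl-W beads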
Bim-Bcl-XL – human Bim-Bcl-XL interaction inhibition | Q07817 | Bim peptide-Bcl-XL binding, bead flow cytometry, fluorescence | inhibition, % at 10 µM | 190,000 tested, 0.04% active | AID 1007
Bim-Bfl-1 – human Bim-Bfl-1 interaction inhibition; Q16548; Bead-based flow cytometry, Bim-Bfl-1 binding inhibition; inhibition, % at 10 µM; 190,000 tested, 0.12% active; AID 1008
Target sequence (Q16548 whole entry, looked up): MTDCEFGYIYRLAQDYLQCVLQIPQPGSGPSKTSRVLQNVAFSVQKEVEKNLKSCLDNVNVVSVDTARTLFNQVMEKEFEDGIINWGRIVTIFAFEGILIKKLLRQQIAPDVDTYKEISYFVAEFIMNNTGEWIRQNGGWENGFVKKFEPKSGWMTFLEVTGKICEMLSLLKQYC
Wee1 stabilizer – human Wee1 degradation inhibition, primary screen. HeLa Luc-Wee1K328M stability, luciferase luminescence; 100% = proteasome inhibitor MG132 effect. reporter increase, % at 5 µM. 220,000 tested, 1.2% active. AID 1321. P30291;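 active = activation above the mean of all tested compounds plus 3 SD, set per screening run, cut at about 8.8% in these data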;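 note: cells exposed to compound for 20 h before luminescence read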
Hits are given with their value; i = inactive; nt = no result shown. Cut-off read from the data, not from the text of the source, unless noted: active = inhibition above about 40%.

SMILES | Bcl-2 Bim block | Bim-Bcl-B | Bcl-W Bim block | Bim-Bcl-XL | Bim-Bfl-1 | Wee1 stabilizer
COC(=O)c1ccccc1NC(=O)CSc1nccc(C)n1 | i | i | i | i | i | 10
C=CCn1c(C)c(C(C)=O)c(N2CCOCC2)nc1=S | i | i | i | i | 48.0 | i
Cc1ccc(C)c(NC(=O)CN(C)C(=O)c2cccc(S(=O)(=O)N(C)C)c2)c1 | i | i | i | i | i | 10
Nc1ccc(N2CCN(CCCCN3C(=O)C4CCCN4C3=O)CC2)cc1 (stereo not drawn) | i | 63.0 | i | i | i | i
Oc1cccc(-c2nc3ccc4ccccc4c3c3c2CCC3)c1 | i | i | i | i | i | 9.1
Cn1cccc1Cc1nnc(SCC(=O)N2CCOCC2)n1-c1ccc(F)cc1 | i | i | i | i | i | i
COc1ccc(C(=O)C2CCCN(C(=O)c3cc(C(C)C)no3)C2)cc1F (stereo not drawn) | i | i | i | i | i | i
CCc1cc2c(N=Nc3c(O)[nH]c4ccccc34)ncnc2s1 | i | i | i | i | i | i
CCOc1cc(NC(=S)NCCCN2CCOCC2)c(OCC)cc1NC(=O)c1cccs1 | i | i | i | i | i | 9.5
CCNc1nc(NC(C)C)nc(N(C#N)C(C)C(=O)N(CC)CC)n1 (stereo not drawn) | nt | nt | nt | nt | nt | i
Cc1nn(-c2nc3ccccc3[nH]2)c(N)c1-c1ccc(Cl)cc1 | i | i | i | i | i | 11
O=C(NNC(=O)c1ccc(Cl)cc1Cl)Nc1ccccc1 | i | i | i | i | i | i
CNC(=O)c1c(Cl)cnn1-c1ccc(C)cc1 | i | i | i | i | i | i
c1ccc2sc(NCC3CCCO3)nc2c1 (stereo not drawn) | i | i | i | i | i | 9.4
COc1ccccc1CNC(=O)CSc1ccc(-c2ccncc2)nn1 | i | i | i | i | i | i
Cc1ccc(CNC(=O)C2CCC(=O)N2C2CCCCC2)cc1 (stereo not drawn) | i | i | i | i | i | i
COc1ccc(NC(=S)NNC(=O)Cn2nc(C(F)F)cc2C(F)F)cc1 | i | i | i | i | i | i
O=C(CSc1nnnn1C1CCCCC1)NCc1cccs1 | i | i | i | i | i | 11
Cc1ccccc1NCC(=O)N/N=C\c1ccc2c(c1)OCO2 | i | i | i | i | i | i
CC1CC(C)CN(c2nc(NCc3ccco3)nc(N)c2[N+](=O)[O-])C1 (stereo not drawn) | i | i | i | i | i | 11
COCCN(CCOC)S(=O)(=O)c1ccc(C(=O)Nc2nnc(C3CC3)o2)cc1 | i | i | i | i | i | 9.4
Cc1ccc(NC(=O)Cn2c(-c3ccc(F)cc3)cnc2SCC(=O)Nc2c(C)cccc2C)cc1 | i | i | i | i | i | i
CN(C)C(=O)c1c2c(nc3ccccc13)-c1ccccc1CC2 | i | i | i | i | i | 8.9
CCCCNC(=S)Nc1ccc2nc3n(c(=O)c2c1)CCCCC3 | i | i | i | i | i | i
Cc1ccc(S(=O)(=O)/N=C2/C=C(Sc3ncn[nH]3)C(=O)c3ccccc32)cc1 | i | i | i | i | 62.0 | i
SMILES | Bcl-2 Bim block | Bim-Bcl-B | Bcl-W Bim block | Bim-Bcl-XL | Bim-Bfl-1 | Wee1 stabilizer
COCCn1c(CN2CCN(c3ccccc3)CC2)nc2c1c(=O)n(C)c(=O)n2C | nt | nt | nt | nt | nt | i
O=C(O)c1ccc(Cl)c(S(=O)(=O)N2CCCC2)c1 | nt | nt | nt | nt | nt | i
O=C(/C=C/c1ccc([N+](=O)[O-])cc1)Nc1cccnc1 | i | i | i | i | i | 10.1
Cc1ccc(Nc2nc(CSc3nnc(-c4cccnc4)n3-c3ccccc3C)cs2)cc1 | i | i | i | i | 42 | i
Cc1cc(-c2ccccc2)c(C#N)c(SCC(N)=O)n1 | i | i | i | i | i | 9.7
Clc1ccc(C(c2nnnn2CCc2ccccc2)N2CCSCC2)cc1 (stereo not drawn) | i | i | i | i | i | i
Cc1ccccc1N(CC(=O)Nc1ccc(S(=O)(=O)N2CCOCC2)cc1)S(C)(=O)=O | i | i | i | i | i | i
COc1ccc(Nc2nc(-c3c(C)nc4ncccn34)cs2)cc1 | i | i | i | i | i | i
CCc1ccc2oc(=O)cc(CN3CCN(c4ccc(F)cc4)CC3)c2c1 | i | i | i | i | i | 10.8
COc1ccc(CC(NC(C)=O)C(=O)NC2CCN(c3nc(C)cc(C)c3C#N)CC2)c(OC)c1 (stereo not drawn) | i | i | i | i | i | 9.4
O=C(CSc1nc2ccccc2[nH]1)c1ccco1 | i | i | i | i | i | i
Nc1nc(N)c(N=Nc2ccc(C(=O)O)cc2)c(N)n1 | nt | nt | nt | nt | nt | i
Cc1cc(O)c(C(C)C)cc1NC(=O)c1cccc(Cl)c1 | i | i | i | i | i | 9.5
Cc1ccccc1NC(=O)c1ccc([N+](=O)[O-])o1 | i | i | i | i | i | 9.0
CCc1ccc2[nH]c(O)c(N=Nc3nc(-c4ccccc4)cs3)c2c1 | i | i | i | i | i | 9.7
Cc1[nH]c2ccccc2c1C(=O)CSC(=S)N(C)C | i | i | i | i | i | 9.1
COc1ccccc1OCCn1c(=O)oc2ccc(C)cc21 | i | i | i | i | i | i
COc1ccc(/C(C)=N/NC(=S)Nc2cc(C)ccc2C)cc1 | i | i | i | i | i | i
O=C1NCCN1C(=O)C12CC3CC(CC(C3)C1)C2 | i | i | i | i | i | 9.1
CC1C[N+](=C2C=C(N3CCOCC3)CC(C)(C)C2)CC(C)O1 (stereo not drawn) | nt | nt | nt | nt | nt | i
CC(C)(C)c1ccc(C(=O)NN2C(=O)CSC2=S)cc1 | nt | nt | nt | nt | nt | 10.8
O=C(Nc1ccc2c(c1)CCC2)c1cnc(Cl)c(Cl)c1 | i | i | i | i | i | i
Cc1cccn2c(=O)c(/C=C(\C#N)C(=O)NC3CCS(=O)(=O)C3)c(N3CCC(C)CC3)nc12 (stereo not drawn) | i | i | i | i | i | i
O=C(c1nc2ccccn2c1CNCCOc1cccnc1)N1CCOCC1 | i | i | i | i | i | i
O=C(Nc1ccccc1C(=O)N/N=C/c1ccco1)c1ccc(F)cc1 | i | i | i | i | i | i
SMILES | Bcl-2 Bim block | Bim-Bcl-B | Bcl-W Bim block | Bim-Bcl-XL | Bim-Bfl-1 | Wee1 stabilizer
O=C(Nc1ccc(Cl)cc1)c1ccc(OC2CSC2)cc1 | i | i | i | i | i | 21
COc1ccc(N2CCN(C(=O)c3cc(=O)[nH]c4ccccc34)CC2)cc1 | 80 | 74 | i | i | 58 | i
O=C(OCc1ccccc1)c1cccc(-c2nnc(-c3ccccc3)o2)c1 | i | i | i | i | i | i
O=C(N/N=C/c1cccc2nccnc12)c1ccccc1O | nt | nt | nt | nt | nt | i
COc1ccccc1/C=N/NC(=O)c1ccc(CN2C(=O)c3cccc4cccc2c34)cc1 | nt | nt | nt | nt | nt | 9.0
O=C(CCc1ccccc1)N1CCN(c2ccccn2)CC1 | i | 43 | i | i | i | i
Cc1ccccc1-n1c(SCc2csc(Nc3ccccc3)n2)nnc1-c1cccnc1 | i | i | i | i | i | i
COc1ccc2c(=O)cc(-c3ccccc3F)oc2c1 | nt | nt | nt | nt | nt | 9.4
Cc1ccc(C)c(NC(=O)CCC(=O)N/N=C/c2ccc3c(c2)OCO3)c1 | i | i | i | i | i | 10
CCOc1ccc(C(=O)CCN2CCCCC2)cc1 | i | i | i | i | i | i
O=C(N/N=C/c1cccc2nccnc12)c1ccncc1 | nt | nt | nt | nt | nt | 9.8
